Assay results taken from PubChem BioAssay AID1159580 (chemical genetic matrix, 2015).
Out of some 5,500 compounds screened, about 2,000 (36%) were called active. Not shown: some 18% with an inconclusive outcome. Some of the results follow. A number with no mark means an inactive call. Rule as the data show it: active = normalized growth mostly below about 0.91 (no sharp cut-off); inconclusive = no clear call, values can overlap the other calls; inactive = mostly above about 0.92.

Test: chemical genetic growth profiling, strain panel (AID 1159580);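 also: tested at 20 µM; growth read once vehicle control cultures reached saturation at 30 °C; 1 = growth at the plate median or of vehicle wells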
Details: S. cerevisiae deletion strains, growth OD

Cc1nc([N+](=O)[O-])cn1CC(=O)c1ccc(Cl)cc1
normalized growth (locus YAR019C, strain CDC15, stronger effect = lower value): 0.973 | normalized growth (locus YBL105C, strain PKC1, stronger effect = lower value): 0.97 | normalized growth (locus YBR135W, strain CKS1, stronger effect = lower value): 0.982 | normalized growth (locus YBR136W, strain MEC1, stronger effect = lower value): 0.973 | normalized growth (locus YBR160W, strain CDC28, stronger effect = lower value): 0.984 | normalized growth (locus YDL017W, strain CDC7, stronger effect = lower value): 0.981 | normalized growth (locus YDL028C, strain MPS1, stronger effect = lower value): 0.969 | normalized growth (locus YDL101C, strain DUN1, stronger effect = lower value): 0.978 | normalized growth (locus YDL108W, strain KIN28, stronger effect = lower value): 0.963 | normalized growth (locus YDL132W, strain cdc53, stronger effect = lower value): 0.976 | normalized growth (locus YDL214C, strain PRR2, stronger effect = lower value): 0.927 | normalized growth (locus YDR052C, strain DBF4, stronger effect = lower value): 0.964 | normalized growth (locus YDR054C, strain cdc34, stronger effect = lower value): 0.973 | normalized growth (locus YDR226W, strain ADK1, stronger effect = lower value): 0.972 | normalized growth (locus YDR477W, strain SNF1, stronger effect = lower value): 0.938 | normalized growth (locus YER123W, strain YCK3, stronger effect = lower value): 0.782 | normalized growth (locus YER133W, strain GLC7, stronger effect = lower value): 0.94 | normalized growth (locus YFL009W, strain cdc4, stronger effect = lower value): 0.982 | normalized growth (locus YFL029C, strain CAK1, stronger effect = lower value): 0.971 | normalized growth (locus YFR003C, strain YPI1, stronger effect = lower value): 0.979 | normalized growth (locus YFR019W, strain FAB1, stronger effect = lower value): 0.901 | normalized growth (locus YFR028C, strain CDC14, stronger effect = lower value): 0.98 | normalized growth (locus YGR040W, strain KSS1, stronger effect = lower value): 0.94 | normalized growth (locus YGR052W, strain FMP48, stronger effect = lower value): 1.03 | normalized growth (locus YGR092W, strain DBF2, stronger effect = lower value): 0.416 (active) | normalized growth (locus YHR030C, strain SLT2, stronger effect = lower value): 0.189 (active) | normalized growth (locus YHR079C, strain IRE1, stronger effect = lower value): 1.05 | normalized growth (locus YHR082C, strain KSP1, stronger effect = lower value): 1.04 | normalized growth (locus YHR205W, strain SCH9, stronger effect = lower value): 0.964 | normalized growth (locus YIL147C, strain SLN1, stronger effect = lower value): 0.96 | normalized growth (locus YJL095W, strain BCK1, stronger effect = lower value): 1.02 | normalized growth (locus YJL128C, strain PBS2, stronger effect = lower value): 0.906 | normalized growth (locus YJL157C, strain FAR1, stronger effect = lower value): 0.922 | normalized growth (locus YJR016C, strain ILV3, stronger effect = lower value): 0.97 | normalized growth (locus YJR066W, strain TOR1 (second series), stronger effect = lower value): 0.898 | normalized growth (locus YJR066W, strain TOR1, stronger effect = lower value): 1.04 | normalized growth (locus YKL048C, strain ELM1, stronger effect = lower value): 0.966 | normalized growth (locus YKL067W, strain YNK1, stronger effect = lower value): 0.947 | normalized growth (locus YKL101W, strain HSL1, stronger effect = lower value): 0.954 | normalized growth (locus YKL193C, strain SDS22, stronger effect = lower value): 0.969 | normalized growth (locus YKL203C, strain TOR2, stronger effect = lower value): 1.02 | normalized growth (locus YLR113W, strain HOG1, stronger effect = lower value): 0.539 (active) | normalized growth (locus YLR133W, strain CKI1, stronger effect = lower value): 0.962 | normalized growth (locus YLR403W, strain SFP1, stronger effect = lower value): 0.941 | normalized growth (locus YML070W, strain DAK1, stronger effect = lower value): 0.904 | normalized growth (locus YMR001C, strain CDC5, stronger effect = lower value): 0.976 | normalized growth (locus YMR205C, strain PFK2 (second series), stronger effect = lower value): 0.966 | normalized growth (locus YMR277W, strain FCP1, stronger effect = lower value): 0.964 | normalized growth (locus YNL006W, strain LST8, stronger effect = lower value): 0.983 | normalized growth (locus YNL020C, strain ARK1, stronger effect = lower value): 0.959 | normalized growth (locus YNL161W, strain CBK1, stronger effect = lower value): 0.971 | normalized growth (locus YNL183C, strain NPR1, stronger effect = lower value): 1 | normalized growth (locus YNL207W, strain RIO2, stronger effect = lower value): 0.965 | normalized growth (locus YNL222W, strain SSU72, stronger effect = lower value): 0.977 | normalized growth (locus YNL307C, strain MCK1 (second series), stronger effect = lower value): 0.967 | normalized growth (locus YOL078W, strain AVO1, stronger effect = lower value): 0.969 | normalized growth (locus YOL136C, strain PFK27, stronger effect = lower value): 0.927 | normalized growth (locus YOR061W, strain CKA2, stronger effect = lower value): 0.94 | normalized growth (locus YOR119C, strain RIO1, stronger effect = lower value): 0.985 | normalized growth (locus YOR231W, strain MKK1, stronger effect = lower value): 1 | normalized growth (locus YOR329C, strain SCD5, stronger effect = lower value): 0.977 | normalized growth (locus YPL031C, strain PHO85, stronger effect = lower value): 0.949 | normalized growth (locus YPL153C, strain RAD53, stronger effect = lower value): 0.916 | normalized growth (locus YPL204W, strain HRR25, stronger effect = lower value): 0.921 | normalized growth (locus YPL209C, strain IPL1, stronger effect = lower value): 0.984 | normalized growth (locus YPL256C, strain CLN2, stronger effect = lower value): 1.01 | normalized growth (locus YPR025C, strain CCL1, stronger effect = lower value): 0.985 | normalized growth (locus YPR106W, strain ISR1, stronger effect = lower value): 0.982 | normalized growth (locus YPR111W, strain DBF20, stronger effect = lower value): 0.989 | normalized growth (strain NNK1, stronger effect = lower value): 0.979 | normalized growth (strain TSCII, stronger effect = lower value): 0.969
